TDP1 inh = qHTS Assay for Inhibitors of Tyrosyl-DNA Phosphodiesterase (TDP1); Potency, µM (doses to about 130 µM), usual class: inhibitors; recombinant TDP1, AlphaScreen DNA substrate cleavage; AID 485290, 2010; 350,000 compounds, 0.28% hits; note: nearly all actives have a fitted effect of over 40% in size
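Compounds were preincubated with Tdp1 (1 nM final) for 15 min at room temperature before substrate (15 nM final) started a 5 min reaction; beads (10 ug/ml final) were then added for 10 min before AlphaScreen detection.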
GCN5L2 inh = qHTS Assay for Inhibitors of GCN5L2; Histone acetyltransferase KAT2A (Homo sapiens), Q92830; GCN5L2 HAT assay, ThioGlo1 CoA-SH fluorescence; 390,000 compounds, 0.21% hits; AID 504327, 2011; Potency, µM (titrated, usually from 58.9 µM), hits mostly inhibitors
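ThioGlo1-coupled HAT assay: 20nM GCN5L2, 70uM acetyl-CoA, 75uM H3(1-25) peptide, pH 7.5. Fluorescence read at 340/540nm at start and after 20 min at room temperature.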
TDP1 cell noCPT = qHTS for Inhibitors of human tyrosyl-DNA phosphodiesterase 1 (TDP1): qHTS in cells in absence of CPT | DT40 Tdp1-/- hTDP1 cells, no CPT, ATP luminescence, 48 h | Potency, µM (top dose mostly 46.2 µM), usual class: inhibitors | 420,000 compounds, 15% hits; note: nearly all actives have a fitted effect of over 55% in size
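Seeded 400 DT40-hTDP1 cells/well (vehicle DMSO, no 20 nM CPT); pinned compounds; ≥48 hr at 37 °C; CellTiter-Glo luminescence as viability measure.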
DT40 TDP1 CPT = qHTS for Inhibitors of human tyrosyl-DNA phosphodiesterase 1 (TDP1): qHTS in cells in presence of CPT | 420,000 compounds, 12% hits | chicken DT40 Tdp1-/-;hTDP1 cells + 20 nM CPT, ATP luminescence, 48 h | Potency, µM (top dose mostly 46.2 µM), actives largely listed as inhibitors | AID 686979, 2013; note: nearly all actives have a fitted effect of over 55% in size
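Chicken DT40 Tdp1-/- cells stably complemented with human TDP1 were seeded at 400 cells/well in medium containing 20 nM camptothecin, exposed to pin-transferred compounds, and grown at 37 °C for at least 48 hr. Viability was read as ATP luminescence.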
PLK1 PBD inh = qHTS for Inhibitors of PLK1-PDB (polo-like kinase 1 - polo-box domain): Primary Screen; 360,000 compounds, 2.8% hits; Potency, µM, usual class: inhibitors; AID 720504, 2013; Plk1 PBD binding of FITC phosphopeptide, fluorescence polarization; Serine/threonine-protein kinase PLK1 (Homo sapiens), P53350; note: series mostly up to about 57 µM; nearly all actives have a fitted effect of over 65% in size
VDR inhibitor = Inhibitors of the vitamin D receptor (VDR): qHTS; Vitamin D3 receptor (Homo sapiens), P11473; VDR-SRC2-3 peptide fluorescence polarization, 2 h; Potency, µM, hits mostly inhibitors; 400,000 compounds, 0.93% hits
Target sequence (P11473 whole entry, looked up): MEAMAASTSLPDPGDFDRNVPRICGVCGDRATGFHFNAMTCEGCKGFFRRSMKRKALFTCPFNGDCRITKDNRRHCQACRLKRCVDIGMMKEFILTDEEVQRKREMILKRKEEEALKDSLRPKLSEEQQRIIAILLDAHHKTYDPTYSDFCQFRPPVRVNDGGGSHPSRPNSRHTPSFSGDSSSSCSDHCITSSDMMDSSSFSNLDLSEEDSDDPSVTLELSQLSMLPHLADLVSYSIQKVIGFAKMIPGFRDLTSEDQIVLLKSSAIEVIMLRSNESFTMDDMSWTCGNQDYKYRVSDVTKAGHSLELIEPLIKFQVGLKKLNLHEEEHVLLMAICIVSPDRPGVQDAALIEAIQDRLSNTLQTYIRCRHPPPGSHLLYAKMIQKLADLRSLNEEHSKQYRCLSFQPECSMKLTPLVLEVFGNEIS
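After 23 nl compound addition and a short centrifugation, plates sat for 2 hours at ambient temperature; polarization of fluorescence then indicated loss of VDR binding to peptide SRC2-3.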
Of the large screens only hits and unclear results are named; the others gave an inactive call. The list is not random: actives were taken first. Their share in the collection is about 18%. Calls come from the whole dose curve; as a rule, active = well fitted curve in the direction sought with a large enough effect; inconclusive = small, poorly fitted or top-dose-only effect, or another doubt; inactive = no such curve, though single readings can be large; an effect the other way counts as inactive or inconclusive.

c1ccc(-c2csc3ncnc(NCCCN4CCOCC4)c23)cc1	TDP1 cell noCPT 13µM, DT40 TDP1 CPT 12µM
O=C(CCC(=O)Nc1cccc([N+](=O)[O-])c1)NCc1ccccc1	none
COc1ccc(S(=O)(=O)Oc2ccccc2C(N)=O)cc1	none
CCOC(=O)c1c(NC(=O)c2ccc(Br)cc2)sc2c1CCCC2	none (no result: PLK1 PBD inh)
CCC/C=C(\CCC)C(NS(=O)(=O)c1ccc(Cl)cc1)c1ccc(C(=O)OC)cc1 (stereo not drawn)	none (no result: GCN5L2 inh, TDP1 cell noCPT, DT40 TDP1 CPT, PLK1 PBD inh, VDR inhibitor)
Cc1sc2nc(CSCC(=O)Nc3ccc(N4CCOCC4)cc3)[nH]c(=O)c2c1C	TDP1 cell noCPT inconclusive, DT40 TDP1 CPT inconclusive, PLK1 PBD inh 30µM, VDR inhibitor inconclusive
COCc1cccc(-c2csc(C(C)(O)c3cccc(F)c3)n2)c1 (stereo not drawn)	TDP1 cell noCPT inconclusive, DT40 TDP1 CPT inconclusive (no result: TDP1 inh, GCN5L2 inh, VDR inhibitor)
CN(C(=O)c1cccc(NC(=O)Cc2ccc(NC(=O)C3CCN(C(=O)C4CCCCC4)CC3)cc2)c1)C1CC1	TDP1 cell noCPT inconclusive (no result: TDP1 inh, GCN5L2 inh)
COc1cc(C2C(=O)N(C3CCCCCC3)CC(=O)N2CCC2=CCCCC2)ccc1OC(C)C (stereo not drawn)	TDP1 cell noCPT 20.6µM, DT40 TDP1 CPT 18.4µM (no result: PLK1 PBD inh)
C=Cc1ccc(CN2CCCN(Cc3ccc(Cl)cc3)S2(=O)=O)cc1	TDP1 cell noCPT inconclusive, DT40 TDP1 CPT inconclusive, PLK1 PBD inh 15µM, VDR inhibitor inconclusive (no result: TDP1 inh)
COc1ccc(-n2c(/C=C/c3cccc4ccccc34)nc3ccccc3c2=O)cc1Cl	TDP1 cell noCPT 20.6µM, DT40 TDP1 CPT 20.6µM (no result: PLK1 PBD inh)
CCc1ccc(CNC(=O)Cc2ccc(NC(=O)C3=C(C)OCCS3)cc2)cc1	TDP1 cell noCPT 1.3µM, DT40 TDP1 CPT 1.2µM
CCOC(=O)c1c(C)n(-c2ccccc2)c2ccc(OC(=O)c3ccc(OCC)c(OCC)c3)cc12	TDP1 cell noCPT 18µM, DT40 TDP1 CPT inconclusive (no result: PLK1 PBD inh)
Cc1ccc(CN2C(=O)C(C)Nc3ncnc(N4CCOCC4)c32)cc1 (stereo not drawn)	TDP1 cell noCPT inconclusive
Cc1ccc2cccc(OCc3cccc([N+](=O)[O-])c3)c2n1	none (no result: TDP1 inh)
CC(=O)Nc1ccc(-c2nnc3n(Cc4ccc(C)cc4)c(=O)c4ccccc4n23)cc1	none (no result: PLK1 PBD inh)
CC(=O)N/C(=C\c1ccccc1)C(=O)OCC(=O)NC(C)C12CC3CC(CC(C3)C1)C2 (stereo not drawn)	TDP1 cell noCPT 21µM, DT40 TDP1 CPT 15µM
Cn1cccc1/C=C1\SC(=S)N(NC(=O)c2ccccc2O)C1=O	none (no result: TDP1 inh)
CCCCNC(=O)C1CCC(Cn2c(=O)c3sccc3n(CC(=O)Nc3ccccc3)c2=O)CC1 (stereo not drawn)	TDP1 cell noCPT inconclusive, DT40 TDP1 CPT 15µM (no result: PLK1 PBD inh)
O=C(CCN1C(=O)c2ccccc2C1=O)Nc1sc2c(c1C(=O)NCC1CCCO1)CCC2 (stereo not drawn)	TDP1 cell noCPT inconclusive, PLK1 PBD inh inconclusive
O=C(O)C1(c2ccccc2)CCN(S(=O)(=O)c2cccc(Cl)c2)CC1	none
Cc1c(N2C(=O)c3ccc4c5c(ccc(c35)C2=O)CC4)c(=O)n(-c2ccccc2)n1C	TDP1 inh 17.8µM, GCN5L2 inh inconclusive, TDP1 cell noCPT inconclusive, DT40 TDP1 CPT inconclusive, PLK1 PBD inh inconclusive
CC(C)N(C(=O)[C@H]1CC(CC(=O)NCC23CC4CC(CC(C4)C2)C3)C(=O)N2CCc3c([nH]c4ccccc34)[C@]12C)C(C)C (stereo partly drawn)	TDP1 cell noCPT 23µM, DT40 TDP1 CPT 13µM
N#Cc1ccc(COc2ccc(CCO)cc2-n2nc3ccccc3n2)cc1	TDP1 cell noCPT 16µM, DT40 TDP1 CPT inconclusive
O=C(NCC(c1ccco1)S(=O)(=O)c1cccs1)c1ccc(Cl)cc1 (stereo not drawn)	TDP1 cell noCPT inconclusive (no result: PLK1 PBD inh)
COc1cc(NCCC(=O)c2cccs2)c(OC)cc1Cl	TDP1 cell noCPT 4.6µM, DT40 TDP1 CPT 3.7µM
Nc1nc(Nc2ccccc2)nc(NC2CCCCC2)c1[N+](=O)[O-]	TDP1 cell noCPT inconclusive, DT40 TDP1 CPT 13µM (no result: TDP1 inh)
CCOC(=O)c1c(NC(=O)c2ccc(-n3cnnn3)cc2)sc2c1CCCC2	TDP1 cell noCPT 16µM, DT40 TDP1 CPT 12µM
COc1cccc(N2CCN(Cc3nc4scc(-c5ccccc5)c4c(=O)[nH]3)CC2)c1	TDP1 cell noCPT 5.2µM, DT40 TDP1 CPT 5.2µM
Cc1cccc(C(C)C)c1NC(=O)COC(=O)CCC(=O)N(CC(C)C)c1c(N)n(CC(C)C)c(=O)[nH]c1=O	none (no result: TDP1 inh, GCN5L2 inh, VDR inhibitor)
CCc1nc(NC(=O)c2sc(C)nc2C)sc1C(=O)OC	none (no result: TDP1 inh)
Cc1ccc(NC(=O)c2ccncc2)cc1[N+](=O)[O-]	none
Cc1ccc(-n2ncc3c(NCCCOC(C)C)ncnc32)c(C)c1	TDP1 cell noCPT inconclusive, DT40 TDP1 CPT inconclusive
COC(=O)[C@@]1(Cc2ccc(F)cc2)[C@H]2c3cc(C(=O)N(C)C)n(CC4CC4)c3C[C@H]2CN1C(=O)c1ccccc1	TDP1 cell noCPT 18.4µM, DT40 TDP1 CPT inconclusive (no result: GCN5L2 inh, VDR inhibitor)
CC(C)(C)c1ccc(C(=O)c2c[nH]c(C(=O)NCC3CCCO3)c2)cc1 (stereo not drawn)	TDP1 cell noCPT 15µM, DT40 TDP1 CPT inconclusive
CCOCCCn1c(=N)c(C(N)=S)cc2c(=O)n3cccc(C)c3nc21	TDP1 cell noCPT inconclusive, DT40 TDP1 CPT inconclusive, PLK1 PBD inh inconclusive, VDR inhibitor 79.4µM

Compound activity deposited in PubChem BioAssay by National Center for Advancing Translational Sciences (NCATS).
